Tg IFNy HTS – T. gondii growth inhibition under IFN-gamma; Toxoplasma gondii growth in IFN-gamma-treated host cells; active compounds read low; activity change, negative = inhibition, % (no concentration beside the values); 69,000 tested, 3.8% active; in the data active = activity change below about -70%, passing the limit was not always enough;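 note: host cells are HeLa cells infected with Toxoplasma gondii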
* = called active by the depositor; i = inactive; ! = repeats disagree. The entries come from a sample that favours hits as a whole.

SMILES | Tg IFNy HTS
O=C1N(Cc2ccccc2)C(=O)C2(CCN(CC3CC=CCC3)CC2)N1CCc1ccccc1 (centres undefined) | -33
C[C@]12CC[C@@H]3c4ccc(O)cc4CC[C@H]3[C@@H]1CC[C@@H]2OC(=O)CCC(=O)O | 1
CCOC(=O)c1ccc(N2CCCCC2)c(NS(=O)(=O)c2ccc(C)cc2)c1 | -100*
O=C(Nc1ccccc1C(F)(F)F)N1CCCCC1CCn1ccnc1 (centres undefined) | 7
CNC(=O)C1CC2CN(Cc3csc(C)n3)CC1O2 (centres undefined) | 34
COc1ccc(-c2csc(-n3nc(C(F)(F)F)cc3-c3ccc(C)cc3)n2)cc1 | 10
Cc1ccc(Cl)cc1NC(=O)Nc1ccc(-c2nc(-c3ccccc3)co2)cc1 | -39
Cc1cccc(COC[C@]23COC[C@H]2CN(c2ncc(F)cn2)C3)n1 | -30
CC(C)COC1C2CCC1N(C(=O)c1cccn1C)C2 (centres undefined) | 3
Cc1ccc(-c2coc(-c3ccc(NC(=O)Nc4cccc(F)c4)cc3)n2)c(C)c1 | -28
Cc1nn(-c2ccc(F)cc2)c(C)c1CNC(=O)C(C)n1c(C)nc2ccccc21 (centres undefined) | -46
FC(F)(F)c1ccccc1-n1ccnc1 | 18
COc1ccc(-c2nc(C)c(CCNC(=O)c3cccs3)s2)cc1 | i
Fc1cccc(N2CCCC3(C2)CN(c2nncs2)CCO3)c1 (centres undefined) | 35
CC(C)CN(Cc1ccsc1)C(=O)c1coc(CN2CCOCC2)c1 | 1
COc1cccc(C(=O)Nc2ccc(-c3nc(-c4ccc(C)cc4C)co3)cc2)c1 | -7
CCCn1ncc(CN(Cc2ccncc2)Cc2ccc(OC)cc2)c1C | 61
Cc1ccc(C(=O)NCCc2sc(-c3ccc(Cl)cc3)nc2C)cc1C | -12
COc1ccc(-c2ccnc(SC)n2)cc1 | -82*
Cc1nc(-c2ccccc2F)sc1C(=O)Nc1cnn(Cc2cccc(F)c2)c1 | -89*
COc1cc2c(c(OC)c1OC)-c1ccc(OC)c(=O)cc1[C@@H](NC(C)=O)CC2 | -72*!
OCc1cncc(F)c1 | 9
O=C(NC(NC(=S)Nc1ccc(F)c([N+](=O)[O-])c1)C(Cl)(Cl)Cl)C(c1ccccc1)c1ccccc1 (centres undefined) | -81*
Cc1cnc(CN(C)C(=O)CC2COc3ccc(C(=O)N(C)C)cc3N2C)[nH]1 (centres undefined) | -47
CCOCC(=O)N1CCCCC1CCc1ccc(O)cc1 (centres undefined) | 1
SMILES | Tg IFNy HTS
C[C@@H]1CN([C@H](C)CO)S(=O)(=O)c2ccc(C#CC(C)(C)O)cc2O[C@H]1CN(C)Cc1ccc(F)cc1 | -116*
COc1ccccc1C(=O)Nc1cccc(NC(=O)C2[C@@H]3[C@H]4CC[C@H](C4)[C@H]23)c1 (some centres undefined) | 0
O=C(O)c1cccnc1Nc1cccc(C(F)(F)F)c1 | -4
O=C(c1cccc(CC2CCNCC2)c1)N1CCC(O)(Cn2ccnc2)CC1 | 8
CCc1ccc(S(=O)(=O)N2CCc3nc(-c4ccc(OC)c(OC)c4)sc3C2)cc1 | 21
C=CCNC(=O)C1(Cc2cccc(-c3cncnc3)c2)CCN(C(=O)c2cnccn2)CC1 | -93*
c1ccc(CCNc2nc(-c3nnc(-c4ccccc4)o3)nc3ccccc23)cc1 | -64
C#C[C@]1(O)CC[C@H]2[C@@H]3CCc4cc(OC)ccc4[C@H]3CC[C@@]21C | -6
Cc1csc(NC(=O)Cn2c(=O)ccc3cc(S(=O)(=O)N4CCCC4)ccc32)n1 | 11
CCOc1c2ccccc2nc2ccccc12 | -123*
COc1ccc(-c2nc(NCCCN3CCN(C)CC3)c3ccccc3n2)cc1 | -51
CCn1nnc2c1C(COC)CN(C(=O)Cc1cccs1)C2 (centres undefined) | 11
O=C(CC1NC(=O)c2ccccc21)NCCc1nc(-c2ccncc2)n[nH]1 (centres undefined) | 88
NS(=O)(=O)c1cccc(NC(=O)CCc2ccccc2)c1 | -24
CCOc1ccccc1-c1nc(Cn2nnc(C(=O)Nc3cc(Cl)ccc3C)c2C)c(C)o1 | 100
CC(=O)N1C(=O)C2(N=C(N)NC(Nc3cccc(C(F)(F)F)c3)=N2)c2ccccc21 (centres undefined) | 12
O=C(CN1CCCC1)N1CCc2ccccc21 | -30
CC(C)NC(=O)N1CCc2ncc(CN(C)C(C)C)n2CC1 | -4
COc1ccc(CN2CCC(C(=O)NC(C)c3ccc4c(c3)OCCO4)CC2)cc1 (centres undefined) | 0
CC1c2cccn2CCN1Cc1ccc(Sc2nncn2C)o1 (centres undefined) | 3
CC(C)(C)c1nc2ccccc2c2nnc(SCc3ccccn3)n12 | -79*
O=C1CCC[C@]2(CN(C(=O)C3OCCc4ccccc43)C[C@H]2c2ccc(F)c(F)c2)N1 (some centres undefined) | -30
CCOc1ccc2nc(SCC)[nH]c2c1 | 54
COc1ccc(NC(=O)c2nnn(Cc3nc(-c4ccc(C)cc4)oc3C)c2C)cc1 | -95*
COc1cccc(-c2nc3cnccn3c2NCCC(=O)NC2CCN(C)CC2)c1 | -18
SMILES | Tg IFNy HTS
Fc1ccccc1CC1CCN(Cc2ccccn2)CC1 | -6
COc1ccc(C)cc1NC(=O)N1CCc2nc(-c3ccc(C)cc3)sc2C1 | -13
COc1cncc(C(=O)Nc2ccc(C)c(F)c2)c1 | -15
COc1ccc(-n2c(=O)n(Cc3nc(-c4ccccc4C)oc3C)c(=O)c3cccnc32)cc1 | 10
CCn1c(CCNC(=O)Cc2c(F)cccc2Cl)nnc1SC | -3
C/C=C/C(=O)Nc1ccccc1-c1cc(OC)c(OC)c(OC)c1 | 29
CC[C@@H](C(=O)[C@@H](C)[C@@H](O)[C@H](C)[C@@H]1O[C@@H]([C@@H](CC)C(=O)O)CC[C@@H]1C)[C@H]1OC2(C=C[C@@H](O)[C@]3(CC[C@@](C)(C4CC[C@](O)(CC)[C@H](C)O4)O3)O2)[C@H](C)C[C@@H]1C (some centres undefined) | -84*
Cc1nc(-c2ccc(CNC(=O)c3cc(CC(C)C)nn3C)cc2)no1 | -78*
O=S(=O)(c1ccccc1)c1nc(-c2ccc(Cl)cc2Cl)oc1N1CCOCC1 | -39
Cc1ccc(C2c3[nH]c4ccccc4c3CCN2C(=O)c2cccc(F)c2)cc1 (centres undefined) | -129*
O=C1CC2(CCN(C(=O)Cc3ccc4c(c3)OCO4)CC2)CN1 | -57
Cc1ccc(-c2coc(-c3ccc(NC(=O)c4ccccc4C)cc3)n2)cc1 | 13
CCC(=O)N(Cc1ccc(Cl)cc1)C(C)CC (centres undefined) | 3
CCCC#Cc1ccc2c(c1)O[C@H](CN(C)Cc1ccccn1)[C@@H](C)CN([C@H](C)CO)S2(=O)=O | -29
CNC(=O)c1cc(Oc2ccc(NC(=O)Nc3ccc(Cl)c(C(F)(F)F)c3)cc2)ccn1 | -80*
COc1cccc(CNC(=O)Cn2ncc3c(N4CCC(C)CC4)ncnc32)c1 | -100*
CC(C)NC(=O)[C@@H]1C[C@@H](N)CN1C(=O)CCCc1c[nH]c2ccccc12 | 23
